From PubChem
AmpC inh detg: qHTS Inhibitors of AmpC Beta-Lactamase (assay with detergent) | P00811 | AmpC hydrolysis of nitrocefin, absorbance 480 nm, 0.01% Triton | Potency, µM (titrated, usually from 114 µM), most hits filed as inhibitors | actives 0.041% (n = 370,000) | AID 485294, 2010; also: nearly all actives have a fitted effect of over 25% in size
Target sequence (P00811 whole entry, looked up): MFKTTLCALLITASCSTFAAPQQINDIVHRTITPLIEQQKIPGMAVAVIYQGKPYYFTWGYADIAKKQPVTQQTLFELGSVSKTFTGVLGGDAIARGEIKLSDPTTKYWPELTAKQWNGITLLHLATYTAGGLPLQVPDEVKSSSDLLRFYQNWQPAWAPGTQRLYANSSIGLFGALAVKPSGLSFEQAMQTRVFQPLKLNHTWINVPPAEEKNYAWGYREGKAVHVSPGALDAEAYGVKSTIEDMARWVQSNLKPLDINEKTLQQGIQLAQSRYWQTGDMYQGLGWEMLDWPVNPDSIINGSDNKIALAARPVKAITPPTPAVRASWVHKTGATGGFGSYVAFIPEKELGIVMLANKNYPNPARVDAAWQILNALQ
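20 mM phosphate pH 7.0 + 0.01% (detergent screen) or 0.0001% Triton X-100; 5.3 nM AmpC reagent; cpd preinc 15 min RT; nitrocefin (800 uM stock) to start; A480 q20 s × 4 min; Activity was normalised to no-enzyme and no-compound control wells.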
Pf growth 48h: Primary qHTS for delayed death inhibitors of the malarial parasite plastid, 48 hour incubation. P. falciparum luciferase growth in erythrocytes, 48 h. Potency, µM (series often up to 28.7 µM), usual class: inhibitors. actives 5.9% (n = 310,000)
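A one-generation exposure of luciferase-tagged malaria parasites in RPMI 1640/Albumax erythrocyte culture, 37 C and 5% CO2. Inhibition is inferred from decreased luminescence after adding detection reagent.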
HCV inhibitor: qHTS Assay for Inhibitors of Hepatitis C Virus (HCV); Potency, µM (doses to about 41.8 µM), usual class: inhibitors; Huh7.5.1 HCVcc-Cre infection, luciferase reporter, 44 h; actives 3.4% (n = 340,000)
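Whole-lifecycle infectious HCVcc-Cre system; cells 1,000/well, compound then virus (~0.5 moi) added 4 h after plating, 44 h culture. Luciferase read 15 sec following 15 min substrate incubation, room temp.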
Pf growth 96h: Primary qHTS for delayed death inhibitors of the malarial parasite plastid, 96 hour incubation; P. falciparum luciferase reporter growth, 96 h; AID 504834, 2011; Potency, µM (doses to about 28.7 µM), actives largely listed as inhibitors; actives 6.9% (n = 320,000)
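Readout is luminescence from an integrated firefly luciferase in P. falciparum. Red cells, 2% hematocrit and 0.05% parasitemia final, were cultured with compound through two parasite generations (96 hours) at 37 C, 5% CO2.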
AMA1 RON2 block: qHTS for Inhibitors of AMA1-RON; Towards Development of Antimalarial Drug Lead: Primary Screen. Plasmodium falciparum AMA1 (3D7) - RON2 peptide interaction. AlphaScreen AMA1-biotinylated RON2 peptide binding. Potency, µM (top dose mostly 58.2 µM), actives largely listed as inhibitors. actives 0.2% (n = 360,000). AID 720542, 2013; also: nearly all actives have a fitted effect of over 45% in size
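AMA1 (3D7) with his tag at 25 nM final met compounds first, then biotinylated RON2 peptide at 25 nM; detection used donor plus acceptor beads, 10 µg/mL apiece, read by AlphaScreen after 30 min at room temperature.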
AmpC inh no detg: qHTS Inhibitors of AmpC Beta-Lactamase (assay without detergent); P00811; AmpC nitrocefin hydrolysis, absorbance 480 nm, 0.0001% Triton; Potency, µM (doses to about 57.1 µM), actives largely listed as inhibitors; actives 0.52% (n = 330,000); also: nearly all actives have a fitted effect of over 20% in size
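20 mM phosphate pH 7.0 + 0.01% (detergent screen) or 0.0001% Triton X-100; 5.3 nM AmpC reagent; cpd preinc 15 min RT; nitrocefin (800 uM stock) to start; A480 q20 s × 4 min; Activity was normalised to no-enzyme and no-compound control wells.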
Numbers stand for hits; i = inactive; ? = inconclusive; nt = no result given; ! = not active in a repeat; [ ] = remark or other dose. Sampled rows, rich in hits. Any-hit rate of the full collection: about 11%. Calls follow the shape of the dose curve; as a rule, active = well fitted curve in the direction sought with a large enough effect; inconclusive = small, poorly fitted or top-dose-only effect, or another doubt; inactive = no such curve, though single readings can be large; an effect the other way counts as inactive or inconclusive.

SMILES | AmpC inh detg | Pf growth 48h | HCV inhibitor | Pf growth 96h | AMA1 RON2 block | AmpC inh no detg
COc1cccc(CNC(=O)C(=O)NCC(c2cccs2)S(=O)(=O)c2cccs2)c1 (stereo unspecified) | i | nt | nt | nt | nt | nt
COc1ccccc1C(=O)Nc1ccccc1C(=O)OCc1cc(=O)n2c(C)csc2n1 | i | nt | nt | nt | nt | nt
O=C(/C=C/c1cccs1)N1CCC2(CC1)Oc1ccc(F)cc1C(=O)C21CC(c2ccccc2)=NO1 (stereo unspecified) | i | 10µM | i | 9.3µM | i | i
Cc1cccc(S(=O)(=O)c2cn(Cc3ccc(F)cc3)c3cc(N4CCOCC4)c(F)cc3c2=O)c1 | i | nt | nt | nt | nt | nt
CC1CCCN(S(=O)(=O)c2ccc3c(c2)CCN3C(=O)CCC(=O)O)C1 (stereo unspecified) | i | nt | nt | nt | nt | nt
CCOC(=O)CSc1nnc2c(n1)C1(C)CCC2C1(C)C (stereo unspecified) | i | i | i | 3.29µM | i | i
O=C1c2ccccc2C(Nc2ccc3c(c2)OCCO3)N1Cc1ccc2c(c1)OCO2 (stereo unspecified) | ? | ? | ? | i | ? | 10µM
Cc1cccc(Oc2nc(-c3ccccc3)cc(C)c2S(C)(=O)=O)c1C | i | ? | 10µM | nt | i | i
CCOC(=O)N(O)c1ccc(C=Cc2ccccc2)cc1 | nt | nt | 3.98µM | nt | i | nt
CC1CCCCC1NC(=O)/C(C#N)=C/c1ccccc1F (stereo unspecified) | ? | ? | ? | 11.7µM | i | i
COc1ccccc1NC(=O)c1ccc2c(c1)OCO2 | i | i | i | ? | i | i
CC(Oc1ccc([N+](=O)[O-])cc1)C(=O)NCC1CCCO1 (stereo unspecified) | i | i | i | i | i | i
COc1ccc(/C=C2\SC(=S)N(CCC(=O)NCCc3ccc(O)cc3)C2=O)cc1 | ? | i | i | i | i | i
CC(Cc1c[nH]c2ccccc12)C(=O)O (stereo unspecified) | ? | i | i | i | i | i
C/C(=N\NC(=O)c1ccc2c(c1)OCO2)c1cccnc1 | i | i | i | i | i | i
COc1ccc(OC)c(C(c2nnnn2Cc2ccco2)N2CCN(C)CC2)c1 (stereo unspecified) | i | i | i | ? | i | i
COc1cc(OC)c(NC(=O)Cn2c(=O)oc3cc(S(=O)(=O)N4CCCC4)ccc32)cc1Cl | i | nt | nt | nt | nt | nt
COc1ccc(Cl)cc1Nc1nc(C)nc2c1nnn2Cc1ccccc1 | i | i | ? | i | i | i
O=C(Nc1ccncc1)Nc1cccc(Cl)c1 | ? | 1.5µM | i | i | i | i
CN(Cc1ccccc1)S(=O)(=O)c1ccc(S(=O)(=O)N(Cc2ccc(F)cc2)C2CCCC2)cc1 | i | ? | i | nt | i | i
FC(F)(F)c1ccc(C2[C@H]3CN(Cc4cccnc4)[C@H](c4ccccc4)C34CC2(c2ccccc2)C4)cc1 (stereo partly specified) | i | 2.94µM | i[8.37 µM] | 2.33µM | i | i
CCc1ccc(NC(=O)CC2C(=O)N(c3ccc(OC)cc3)C(=O)N2Cc2ccc(OC)cc2)cc1 (stereo unspecified) | i | nt | nt | nt | nt | nt
CCCCC[C@H](O)/C=C\[C@H]1[C@H](C/C=C\CCCC(=O)O)[C@@H](O)C[C@H]1O (tested in a mixture with another compound) | nt | i | nt | ? | nt | nt
COCC1CCN(C(=O)c2cc(COc3cccc4cnccc34)on2)CC1 | i | i | 7.1µM | i | i | i
O=C(CCCN1C(=O)/C(=C/c2ccccc2Cl)SC1=S)NNC(=O)c1ccccc1 | i | ? | i | 1.9µM | i | i
SMILES | AmpC inh detg | Pf growth 48h | HCV inhibitor | Pf growth 96h | AMA1 RON2 block | AmpC inh no detg
C[C@@H]1O[C@@H](O[C@H]2C[C@@H](O)[C@]3(CO)[C@H]4[C@H](O)C[C@]5(C)[C@@H](C6=CC(=O)OC6)CC[C@]5(O)[C@@H]4CC[C@]3(O)C2)[C@H](O)[C@H](O)[C@H]1O | ? | ? | 2.24µM | i | i | i
Brc1ccc(OCc2ccccc2)c(CNCc2ccncc2)c1 | ? | 9.28µM | 10µM | 0.415µM | i | i
Cc1ccccc1OCc1nc2ccccc2c(=O)n1/N=C/c1cccc([N+](=O)[O-])c1 | i | i | i | i | i | ?
COc1ccc(OC)c(Nc2nc(NCCO)c3ccccc3n2)c1 | i | 2.1µM | ? | ? | i | i
CC(NC(=S)NC1CCC(C(C)(C)C)CC1)c1ccccc1 (stereo unspecified) | ? | 7.4µM | ? | 9.3µM | i | i
Cc1cc(NC(=O)C(C)Oc2ccc(Cl)cc2Cl)n(-c2ccccc2)n1 (stereo unspecified) | ? | nt | ? | 5.86µM | i | i
O=[N+]([O-])c1ccccc1S(=O)(=O)Oc1ccccc1/C=N/n1cnnc1 | ? | i | i | 1.9µM | i | i
OC(CNCCCN1CCCCC1)COc1ccccc1 (stereo unspecified) | i | ? | 10µM | ? | i | i
Cc1cccc(Cn2c(NCC(C)O)nc3c2c(=O)n(C)c(=O)n3C)c1 (stereo unspecified) | i | i | 4.5µM | nt | i | i
COc1ccc(CNC(=O)C23CN(Cc4ccccc4)CC2C(c2ccc([N+](=O)[O-])cc2)=NO3)cc1 (stereo unspecified) | i | 6.6µM | i | 13µM | i | i
COc1cccc(NC(=O)Cn2cc(S(=O)(=O)Cc3ccccc3F)c3ccccc32)c1 | i | nt | nt | nt | nt | nt
CCNc1nc(Oc2ccc(=O)[nH]n2)nc(N2CCOCC2)n1 | i | nt | i | i | i | i
COc1ccc(C(CCN2CCCC(C)C2)c2c(OC)cc(OC)c3c(C)cc(=O)oc23)cc1 (stereo unspecified) | i | 2.9µM | ? | 2.6µM | i | i
CC(C)Oc1ccc(CNC(=O)c2ccc(NC(=O)c3nsc4ccccc34)cc2)cc1 | i | nt | nt | nt | nt | nt
CCN(CC)c1cc(C)c2cc(NC(=O)/C=C/c3ccccc3Cl)ccc2n1 | i | nt | nt | nt | nt | nt
COc1ccc(CN(CCc2ccccc2)Cc2ccccc2)cc1OC | i | 8.3µM | i | ? | ? | i
CCOC(=O)C1(Cc2cccc(OC)c2)CCN(Cc2cccc(OC)c2O)CC1 | i | ? | ? | 13.1µM | i | i
O=C(CN1CCN(c2ccccc2O)CC1)Nc1ccc2c(c1)OCCCO2 | i | 13.1µM | i | i | i | i
